Mtb MenB inh – M. tuberculosis MenB inhibitors, primary screen, biochemical, absorbance; actives 0.43% (n = 100,000); AID 540299, 2011; inhibition, % (no concentration beside the values); MenB enzyme assay, absorbance read-out; 1,4-dihydroxy-2-naphthoyl-CoA synthase (Mycobacterium tuberculosis (strain ATCC 25618 / …; in the data active means inhibition above about 21%, passing the limit was not always enough
Target sequence (P9WNP5 whole entry, looked up): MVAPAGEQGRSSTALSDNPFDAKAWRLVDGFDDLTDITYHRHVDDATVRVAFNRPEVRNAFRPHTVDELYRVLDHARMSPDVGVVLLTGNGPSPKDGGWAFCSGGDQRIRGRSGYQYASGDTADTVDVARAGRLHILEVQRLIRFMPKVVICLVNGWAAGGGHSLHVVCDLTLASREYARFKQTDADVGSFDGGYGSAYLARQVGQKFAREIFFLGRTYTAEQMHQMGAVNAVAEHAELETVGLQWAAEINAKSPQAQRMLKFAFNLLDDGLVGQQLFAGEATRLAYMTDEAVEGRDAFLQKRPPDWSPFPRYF
PV pol inh – poliovirus RdRp elongation inhibitors, primary screen, biochemical, fluorescence polarization, total intensity. Genome polyprotein (Poliovirus type 1 (strain Mahoney)), P03300. poliovirus polymerase elongation; hits give low values. % elongation, % (compound at 16.7 µg/mL). actives 0.66% (n = 150,000). AID 588519, 2011; in the data active means % elongation below about 90%
AID504770 – growth inhibition of E. coli YBA685, primary screen, V. cholerae RctB inhibitors | actives 0.27% (n = 130,000) | z-score (test concentration not listed) | E. coli YBA685 rctB-dependent plasmid, OD600 growth, 3 h; hits give low values; in the data active means z-score below about -2, passing the limit was not always enough
Mtb MbtI inh – MbtI salicylate synthase inhibitors, primary screen, biochemical, fluorescence intensity | P9WFX0 | purified MbtI enzyme, fluorescence intensity read-out | inhibition, % (concentration not given with the values) | actives 0.89% (n = 100,000) | AID 493033, 2011; in the data active means inhibition mostly above about 56%, no sharp cut-off; inactive means mostly below about 77%
The depositor's hits bear a star; / = not tested or not shown. The list is not random: actives were taken first. Their share in the collection is about 1.4%.

SMILES	Mtb MenB inh	PV pol inh	AID504770	Mtb MbtI inh
O=C1C(c2c(O)n(-c3cc(Cl)cc(Cl)c3)[nH]c2=O)=Nc2ccccc21	3	103	1.2	84*
COc1ccc(C(=O)CSc2nnc(-c3ccco3)c(-c3ccco3)n2)cc1	30*	98	0.75	54
O=C1C(SCCO)=C(SCCO)C(=O)c2ccccc21	20	99	/	91*
Clc1nsc2ccccc12	-42	/	-0.9	96
N#CSC(C#N)Cc1ccc(Cl)c(Cl)c1 (stereo unspecified)	/	92	-4.2*	89*
C=CCN1C(=O)CS/C1=C(\C#N)S(=O)(=O)c1ccc(C)cc1	-69	98	-2.9*	1
N#CCc1nc(-c2cccc(Cl)c2)n[nH]1	12	101	0.85	74*
CNC(=O)C1CCN(C(=O)N2CCOc3ccccc32)CC1	-52	105	2	-4
O=C1CN(/N=C/c2ccc([N+](=O)[O-])o2)C(=O)N1	-6	99	-2.3*	12
CSc1c[nH]n(-c2ccccc2)c(=O)c1=O	-4	98	-0.4	78*
O=C(O)c1cc2c(cn1)[nH]c1ccccc12	0	106	-3.5*	116
CC(/C=C/c1ccccc1)=N\NC(N)=S	-121	103	-0.45	91*
COC(=O)CCC(=O)Nc1sc(C)c(C)c1C(N)=O	/	/	0.2	/
Cc1ccc(S(=O)(=O)N=C2C=CC(=NS(=O)(=O)c3ccc(C)cc3)C=C2)cc1	-10	102	0	72*
Fc1ccc(-c2csc(-c3cccs3)n2)cc1	/	/	0.1	/
CCO/C(C)=N\Oc1cc(=O)oc2ccccc12	-15	100	-0.45	-12
C=CCN1C(=O)C2C(C(=O)NCc3ccccc3)C3C=CC2(O3)C1C(=O)NC(C)(C)C (stereo unspecified)	-49	105	1	-3
COc1ccc(-c2ccnc(SC)n2)cc1	/	/	0.8	/
CCN(CC)CCNC(=O)c1ccc2c(c1)sc1nc(-c3ccc(F)cc3)cn12	/	89*	/	/
COc1ccc(CN(Cc2nc3ccccc3c(=O)[nH]2)C(=O)NCc2ccccc2)cc1	-41	105	-3.5*	6
Cn1c(C(=O)OCC(=O)NC2CCCCC2)cc2sccc21	-14	103	0.6	-11
CCOC(=O)C(Nc1cccc(F)c1)c1ccccc1 (stereo unspecified)	/	/	0.1	-7
COc1ccc2o/c(=N\O)c(C(N)=O)cc2c1	-81	102	1.4	102*
CCNc1nc(-c2ccccc2)cs1	/	/	-0.05	/
COc1cccc(N2CCN(C(=O)CCCn3sc4ccccc4c3=O)CC2)c1	-40	99	-0.8	97*
SMILES	Mtb MenB inh	PV pol inh	AID504770	Mtb MbtI inh
Clc1ccc(NCCC2=CCCCC2)nn1	34*	100	0.25	6
CNC(=S)N/N=C/c1cccc(Cl)c1	-6	13*	-0.5	24
COc1ccc(C=C2C(=O)NC(=O)NC2=O)cc1	-42	103	0.3	27
CCNC(=O)CSc1nnc(-c2cc(OC)c(OC)c(OC)c2)o1	0	105	-6.1*	0
CCCc1nc(SCC(=O)c2ccc(Cl)cc2)nc(OC(=O)N(CC)CC)c1C	4	100	1.5	0
N#C/C(=C\C=C\c1ccco1)C(N)=S	-58	84*	1.2	68
O=C(CSc1nnc(-c2ccoc2)c(-c2ccoc2)n1)c1ccc(N2CCCC2=O)cc1	25	97	0.15	21
CCCOc1ccc(-c2nonc2NC(=O)c2oc3ccc(F)cc3c2C)cc1OCCC	-26	102	-1.7	0
CC(CCc1ccccc1)N1CCN(c2ccccc2F)CC1 (stereo unspecified)	-8	99	-0.5	-10
S=C(NCCc1ccccc1)NNc1nc2ccccc2o1	9	37*	0.5	32
CCOc1ccc(C(=O)CNC2=NCCC2)cc1	/	102	-0.85	-3
Cc1ccc2c(CC(=O)NCc3ccccc3)coc2c1C	/	1.0*	/	/
O=S1(=O)CCC(NC(=S)SCCOc2ccccc2)C1 (stereo unspecified)	/	/	-3*	/
Cc1c(C)[n+]([O-])c2ccc3c(non3O)c12	-138	101	-2.2*	13
O=C(Cc1c(F)cccc1Cl)OCC(=O)c1ccccc1	/	99	-0.8	-12
Cc1ccc(/C=C/C2=Cc3c(sc(N)c3C#N)C(C)(C)C2)o1	-42	104	0.4	89*
CC(C)OC(=O)c1cc2c(ccn2-c2ccc(F)cc2)n1CC(=O)Nc1ccc2c(c1)OCO2	1	101	0.55	78
O=C(NC1CCCc2ccccc21)c1cc(S(=O)(=O)N2CCCCC2)c[nH]1 (stereo unspecified)	-44	101	2	-6
CC(C)(C)N1CSC(=S)N(Cc2ccco2)C1	-49	101	-7.9*	74
Nc1cc(=O)[nH]c2n[nH]c(=S)n12	33*	101	-0.4	100*
CCOC(=O)c1c(NC(=O)c2cc(CC(C)C)on2)sc(C(C)=O)c1C	/	81*	/	/
Cc1c(Cl)cccc1N1CC(C)(C)C1=O	/	/	-0.4	/
COc1cc(CO)ccc1OCC(=O)NC1CCCCC1	-4	104	0.45	-6
Cc1cccc(NC(=O)c2oc3ccccc3c2NC(=O)Cc2coc3c(C)c(C)ccc23)c1	/	119	/	/
CCC(=O)Nc1nc2ccccc2s1	/	/	-0.05	8
SMILES	Mtb MenB inh	PV pol inh	AID504770	Mtb MbtI inh
Cc1cc(C)c(CO)c(C)c1CO	-26	102	1.4	4
N/C(=N\O)c1ccccn1	3	104	-0.1	-4
CS/C(N)=N/S(=O)(=O)c1cccs1	-13	104	-1	-13
Cn1c(=S)[nH]c2ccccc21	-27	90	-1.6	101*
O=C1COc2ccc(C(=O)CSC(=S)N3CCCC3)cc2N1	-49	81*	2.3	89
CC1(C)N([O-])c2ccccc2[N+]1=O	-41	96	-4*	25
CN1CCN(C(=S)c2cccc(OCc3ccccc3)c2)CC1	-11	101	-0.45	33
C/C(=N\NC(=Nc1ccccc1)c1ccccn1)c1ccccn1	-79	99	1.3	65*
N#CC1=C(SCC(=O)NCc2ccccc2)NC(=O)CC1c1ccccc1F (stereo unspecified)	/	/	-0.1	/
CCC(C)NC(=O)c1ccc(-n2ccc3ccccc32)s1 (stereo unspecified)	-21	100	-3	40
NC(=Nc1ccccc1)SC1CC(=O)N(c2ccccc2)C1=O (stereo unspecified)	-16	104	-0.65	9
COC(=O)c1ccc2nc(NC(=O)CN3C(=O)CCC3=O)sc2c1	-5	75*	-0.25	/
CN(C(=O)CSc1nnc(-c2cccs2)o1)C1CCCCC1	13	102	1.2	-41
CC(=O)c1ccc(NC(=O)C2=CC(c3ccc4c(c3)OCO4)=NS(=O)(=O)N2C)cc1	/	108	/	/
O=C(O)c1nccnc1C(=O)Nc1ccc(N2CCOCC2)cc1	-10	101	1.5	5
